In test [1] the target is Estrogen receptor (Homo sapiens) (UniProt P03372). Briefly: qHTS assay for small molecule antagonists of estrogen receptor alpha signaling (AID 588513; active = well fitted curve in the direction sought with a large enough effect in the signal ratio, with a control signal flat, not every such curve was filed as active; inconclusive = small, poorly fitted or top-dose-only effect, or effect the other way, or a change in a side signal; inactive = no such curve, though single readings can be large or run the other way; the % refers to the signal ratio; also: potency is read from the fitted curve at half-maximal effect). Put shortly: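 Beta-lactamase reporter, antagonist mode, HEK 293 GripTite cells; 0.5nM E2 stimulus, 18 h, 37 C; CCF4 dye 2 h RT; fluorescence. IC50 and efficacy from Hill fits, normalized to E2 and DMSO.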
Chain of Estrogen receptor (Homo sapiens) (P03372 whole entry, looked up): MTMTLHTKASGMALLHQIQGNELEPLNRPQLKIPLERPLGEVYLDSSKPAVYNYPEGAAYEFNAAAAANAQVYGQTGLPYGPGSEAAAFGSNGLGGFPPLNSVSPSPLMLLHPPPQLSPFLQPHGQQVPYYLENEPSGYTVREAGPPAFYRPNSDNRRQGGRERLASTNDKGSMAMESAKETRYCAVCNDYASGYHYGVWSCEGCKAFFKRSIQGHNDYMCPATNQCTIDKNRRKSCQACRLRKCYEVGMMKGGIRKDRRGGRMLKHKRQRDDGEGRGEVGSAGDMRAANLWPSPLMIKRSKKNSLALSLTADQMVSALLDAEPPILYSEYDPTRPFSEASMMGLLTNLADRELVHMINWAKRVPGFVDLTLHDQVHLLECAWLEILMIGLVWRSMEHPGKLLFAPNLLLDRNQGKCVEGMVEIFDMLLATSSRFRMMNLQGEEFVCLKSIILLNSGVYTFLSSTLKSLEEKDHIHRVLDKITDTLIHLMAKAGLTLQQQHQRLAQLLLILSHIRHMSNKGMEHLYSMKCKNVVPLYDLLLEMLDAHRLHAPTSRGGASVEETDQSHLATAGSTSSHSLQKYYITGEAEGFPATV
Test [2] shares this target. The test can be described thus: qHTS assay for small molecule agonists of estrogen receptor alpha signaling (AID 588514). Also: nearly all actives have a fitted effect of over 70% in size. Also: potency is read from the fitted curve at half-maximal effect.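 As to activation: 0% = vehicle only and 100% = reference agonist.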 In short, it runs like this:
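ER-alpha-UAS-bla GripTite HEK293 cells, 5000/well in 2% charcoal/dextran-stripped FBS medium, treated with compound titrations 18 h at 37 C. CCF4 beta-lactamase read by fluorescence after 2 h RT; normalised to 20 nM 17-beta-estradiol (100%) and DMSO (0%), Hill fit for EC50 and efficacy.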
In general terms: In qHTS, concentration-response curves come from the screen itself.

The target of test [3] is Peroxisome proliferator-activated receptor delta (Homo sapiens) (UniProt Q03181). Briefly: qHTS assay for small molecule agonists of peroxisome proliferator-activated receptor delta signaling (AID 588534).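 Also: 0% = DMSO basal wells and 100% = positive control agonist at 10 µM.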 Put shortly: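 Cells carrying a PPAR-delta beta-lactamase reporter were treated with compounds for 18 h at 37 °C in agonist mode. CCF4 fluorescence was read after 2 h; EC50 and efficacy from Hill fits.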
Chain of Peroxisome proliferator-activated receptor delta (Homo sapiens) (Q03181 whole entry, looked up): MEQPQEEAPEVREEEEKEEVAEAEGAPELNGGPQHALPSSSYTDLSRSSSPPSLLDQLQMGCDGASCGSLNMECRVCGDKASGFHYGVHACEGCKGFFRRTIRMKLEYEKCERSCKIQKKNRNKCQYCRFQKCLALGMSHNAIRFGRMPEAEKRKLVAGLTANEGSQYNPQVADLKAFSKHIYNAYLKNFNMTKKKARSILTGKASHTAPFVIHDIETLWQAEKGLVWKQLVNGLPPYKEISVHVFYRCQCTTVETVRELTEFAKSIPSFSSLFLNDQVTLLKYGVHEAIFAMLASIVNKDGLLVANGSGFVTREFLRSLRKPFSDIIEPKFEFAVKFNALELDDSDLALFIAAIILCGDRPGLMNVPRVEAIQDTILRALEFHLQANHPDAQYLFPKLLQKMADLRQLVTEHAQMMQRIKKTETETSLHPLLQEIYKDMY

Test [4] has as its target Peroxisome proliferator-activated receptor gamma (Homo sapiens) (UniProt P37231). Briefly: qHTS assay for small molecule agonists of peroxisome proliferator-activated receptor gamma signaling (AID 588536; active = well fitted curve in the direction sought with a large enough effect in the signal ratio, with a control signal flat, not every such curve was filed as active; inconclusive = small, poorly fitted or top-dose-only effect, or effect the other way, or a change in a side signal; inactive = no such curve, though single readings can be large or run the other way; the % refers to the signal ratio;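 also: 0% = DMSO basal wells and 100% = rosiglitazone at 2 µM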). In short, it runs like this:
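Test agents, titrated, stimulated HEK293 UAS-bla cells overnight (16 h, 37 C). Substrate CCF4 was then added for two hours at room temperature before fluorescence reading.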

For test [5], the target named is Vitamin D3 receptor (Homo sapiens) (UniProt P11473). Briefly: qHTS assay for small molecule antagonists of vitamin D receptor signaling (AID 588541).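 Also: receptor activated by calcitriol during compound treatment; series mostly up to about 77 µM; % is scaled to controls: 0 for no effect and ±100 for the full control effect.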 In short, it runs like this: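 Antagonist-mode beta-lactamase reporter assay: HEK293T VDR-UAS-bla cells were exposed to titrated compound alongside 1-alpha,25-dihydroxyvitamin D3 at 3 nM final for 16 h. Values were normalized to the 50 nM agonist control and DMSO basal, with IC50 and efficacy from Hill equation fits.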
Chain of Vitamin D3 receptor (Homo sapiens) (P11473 whole entry, looked up): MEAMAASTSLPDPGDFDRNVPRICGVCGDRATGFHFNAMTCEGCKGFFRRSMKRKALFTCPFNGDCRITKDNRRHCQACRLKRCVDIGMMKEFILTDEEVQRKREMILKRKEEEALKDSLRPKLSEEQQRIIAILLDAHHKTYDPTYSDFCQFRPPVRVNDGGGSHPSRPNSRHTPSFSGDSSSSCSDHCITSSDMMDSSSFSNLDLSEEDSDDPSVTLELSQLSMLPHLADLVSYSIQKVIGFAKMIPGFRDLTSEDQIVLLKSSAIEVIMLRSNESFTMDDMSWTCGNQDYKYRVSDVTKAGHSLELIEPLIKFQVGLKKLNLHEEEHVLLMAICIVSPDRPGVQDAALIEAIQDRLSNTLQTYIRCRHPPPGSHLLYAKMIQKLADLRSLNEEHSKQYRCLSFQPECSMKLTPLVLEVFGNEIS

Test [6] can be described thus: qHTS assay for small molecule agonists of retinoid X receptor alpha signaling (AID 588544).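 As to activation: 0% = DMSO basal wells and 100% = reference agonist.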 The note with it: HEK293T RXRa-UAS-bla, beta-lactamase reporter, 18 h; 530 nm emission.
Test [7] concerns the target Retinoic acid receptor RXR-alpha (Homo sapiens) (UniProt P19793). The test is described as above.
Test [8] in a line: qHTS assay for small molecule antagonists of retinoid X receptor alpha signaling (AID 588546; active = well fitted inhibition curve with a large enough effect in the signal ratio, with a control signal flat, not every such curve was filed as active; inconclusive = small, poorly fitted or top-dose-only effect, or effect the other way, or a change in a side signal; inactive = no such curve, though single readings can be large or run the other way; the % refers to the signal ratio;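 also: cells stimulated with 9-cis-retinoic acid as agonist; % is scaled to controls: 0 for no effect and ±100 for the full control effect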). As to conditions: HEK293T RXRa-UAS-bla, beta-lactamase ratio, antagonist mode; measured here: W530 green channel, cytotoxicity proxy. Put shortly:
(§1)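 Beta-lactamase reporter inhibition, read as CCF4 fluorescence ratio (ex 405, em 460/530 nm) after 2 h at RT. HEK293T UAS-bla cells, 2500/well, were stimulated with 9-cis-RA at 500 or 100 nM final alongside test compound for 18 h at 37 C.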

Test [9] in a line: qHTS assay for small molecule activators of the p53 signaling pathway (AID 651743; active = well fitted activation curve with a large enough effect in the signal ratio, not every such curve was filed as active; inconclusive = small, poorly fitted or top-dose-only effect, or a change in a side signal; the % refers to the signal ratio; also: potency is read from the fitted curve at half-maximal effect; as to activation: series mostly up to about 92 µM; % of control where 0% means no effect). As to conditions: HCT-116 p53RE-bla, beta-lactamase FRET ratio, 16 h; activation: stronger effect = higher value. Put shortly: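 Read-out is fluorescence intensity from the LiveBLAzer B/G FRET substrate, added for 2 hours at room temperature after HCT-116 p53RE-bla cells had been incubated with compounds for 16 hours at 37 C.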

Test [10] can be described thus: qHTS assay for environmental chemicals that activate the Aryl hydrocarbon Receptor (AhR) signaling pathway (AID 651777; active = well fitted curve in the direction sought with a large enough effect; inconclusive = small, poorly fitted or top-dose-only effect, or another doubt; inactive = no such curve, though single readings can be large; an effect the other way counts as inactive or inconclusive; also: % of control where 0% means no effect; nearly all actives have a fitted effect of over 15% in size). The note with it: 1A2-DRE human hepatoma cells, luciferase, 24 h; activation: stronger effect = higher value. In short, it runs like this:
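Luminescence (One-Glo, 30 min, room temperature) reports AhR-driven luciferase in stably transfected human hepatoma cells bearing DRE and CYP1A2 promoter. Cells (1,200/well) were treated with compound for 24 hr at 37 C in qHTS format.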

In test [11] the target is Peroxisome proliferator-activated receptor alpha (Homo sapiens) (UniProt Q07869). Briefly: qHTS assay for small molecule agonists of the peroxisome proliferator-activated receptor alpha (PPARalpha) signaling pathway (AID 651778; active = well fitted curve in the direction sought with a large enough effect; inconclusive = small, poorly fitted or top-dose-only effect, or another doubt; inactive = no such curve, though single readings can be large; an effect the other way counts as inactive or inconclusive; also: % of control where 0% means no effect). As to conditions: PathHunter PPARalpha complementation, chemiluminescence, 6 h; max response: stronger effect = higher value. Put shortly: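 Chemiluminescence from complemented enzyme reported PPARalpha activation in cells after 6 hr of compound treatment at 37 C. The detection reagent was incubated for 60 min at room temperature, and compounds were scored as agonists.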
Chain of Peroxisome proliferator-activated receptor alpha (Homo sapiens) (Q07869 whole entry, looked up): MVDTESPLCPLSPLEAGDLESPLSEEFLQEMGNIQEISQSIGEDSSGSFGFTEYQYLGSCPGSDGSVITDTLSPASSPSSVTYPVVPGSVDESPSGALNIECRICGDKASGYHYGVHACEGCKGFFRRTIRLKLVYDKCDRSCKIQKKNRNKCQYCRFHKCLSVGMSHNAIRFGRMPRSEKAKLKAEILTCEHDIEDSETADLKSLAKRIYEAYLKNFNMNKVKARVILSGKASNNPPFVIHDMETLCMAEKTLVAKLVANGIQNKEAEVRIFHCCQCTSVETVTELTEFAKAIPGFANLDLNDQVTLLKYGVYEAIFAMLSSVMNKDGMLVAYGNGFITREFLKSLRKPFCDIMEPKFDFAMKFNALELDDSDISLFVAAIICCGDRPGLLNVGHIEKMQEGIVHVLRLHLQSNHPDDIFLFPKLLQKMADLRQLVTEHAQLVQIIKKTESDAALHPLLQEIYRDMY

Test [12] in a line: qHTS assay for small molecule agonists of the antioxidant response element (ARE) signaling pathway measured by Nrf2-dependant transcriptional activity (AID 720636; active = well fitted curve in the direction sought with a large enough effect in the repeat runs; inconclusive = weak or mixed curves; inactive = no such curve, though single readings can be large; an effect the other way counts as inactive or inconclusive; also: potency is read from the fitted curve at half-maximal effect; as to activation: % of control where 0% means no effect). Put shortly: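 Nrf2-dependent transcription read as ONE-Glo luciferase signal from ARE-luc HepG2 reporter cells after 16 hr compound treatment at 37 C, 5% CO2, in assay medium with 1% dialyzed FBS.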
Test [13] is described as follows: qHTS assay for small molecule agonists of the antioxidant response element (ARE) signaling pathway measured by Nrf2-dependant transcriptional activity - cell viability counter screen (AID 720653; active = well fitted curve in the direction sought with a large enough effect in the repeat runs; inconclusive = weak or mixed curves; inactive = no such curve, though single readings can be large; an effect the other way counts as inactive or inconclusive; also: % is scaled to controls: 0 for no effect and ±100 for the full control effect). As to conditions: ARE-bla HepG2 viability, CellTiter-Glo ATP luminescence, 16 h; max response: stronger effect = lower value. In short, it runs like this: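 Cytotoxicity counter screen: intracellular ATP quantified by CellTiter-Glo luminescence in the same ARE-bla HepG2 plates, after 16 h compound exposure and a 2 h beta-lactamase substrate step.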

Test [14] can be described thus: qHTS assay for cell viability of HEK293 cells (AID 743288; active = well fitted curve in the direction sought with a large enough effect; inconclusive = small, poorly fitted or top-dose-only effect, or another doubt; inactive = no such curve, though single readings can be large; an effect the other way counts as inactive or inconclusive; also: % is scaled to controls: 0 for no effect and ±100 for the full control effect; nearly all actives have a fitted effect of over 50% in size). As to conditions: ATP luminescence (CellTiter-Glo), 18 h; max response: stronger effect = lower value. Put shortly: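 Environmental chemicals tested in qHTS format against parental HEK293 cells; 18 h treatment, 37 C; read-out ATP luminescence (CellTiter-Glo), 30 min RT development.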
The nature of test [15]: qHTS assay for cell viability of the p53RE-bla HCT-116 cell line (AID 743292; active = well fitted curve in the direction sought with a large enough effect; inconclusive = small, poorly fitted or top-dose-only effect, or another doubt; inactive = no such curve, though single readings can be large; an effect the other way counts as inactive or inconclusive; also: % is scaled to controls: 0 for no effect and ±100 for the full control effect; nearly all actives have a fitted effect of over 55% in size). Put shortly:
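ATP-based luminescent viability (CellTiter-Glo, 30 min RT) after 16 h compound treatment at 37 C of p53RE-bla HCT-116 cells, seeded at 4,000 cells/well and rested 5 h before dosing.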

The target in test [16] is Nuclear receptor subfamily 1 group I member 2 (Rattus norvegicus) (UniProt Q9R1A7). Briefly: qHTS assay for small molecule activators of the rat pregnane X receptor (rPXR) signaling pathway (AID 651751; call rule not given here; also: 0% is about no effect). The note with it: rPXR reporter cells, luciferase (One-Glo), 24 h.
Chain of Nuclear receptor subfamily 1 group I member 2 (Rattus norvegicus) (Q9R1A7 whole entry, looked up): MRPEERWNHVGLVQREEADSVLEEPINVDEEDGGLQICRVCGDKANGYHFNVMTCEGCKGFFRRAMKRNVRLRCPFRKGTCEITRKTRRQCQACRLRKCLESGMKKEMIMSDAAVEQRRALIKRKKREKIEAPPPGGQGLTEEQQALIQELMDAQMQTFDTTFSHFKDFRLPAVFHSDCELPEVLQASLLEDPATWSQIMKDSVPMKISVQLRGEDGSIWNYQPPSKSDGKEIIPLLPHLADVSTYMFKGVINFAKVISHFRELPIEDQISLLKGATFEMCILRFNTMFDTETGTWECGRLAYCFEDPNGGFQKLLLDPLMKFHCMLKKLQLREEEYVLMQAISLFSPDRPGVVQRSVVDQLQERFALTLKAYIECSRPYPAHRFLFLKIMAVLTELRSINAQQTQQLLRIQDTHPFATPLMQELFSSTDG
The target of test [17] is Thyroid hormone receptor beta (Homo sapiens) (UniProt P10828). Briefly: qHTS assay for small molecule agonists of thyroid hormone receptor beta signaling (AID 588545).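 Also: 0% = DMSO only and 100% = 10 nM T3.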 Put shortly:
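Beta-lactamase reporter activity under TR response element control is measured in HEK 293 cells after 18 hrs compound exposure. Signal is ratiometric CCF4 fluorescence, 460/530 nm.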

The target of test [18] is Retinoic acid receptor RXR-alpha (Homo sapiens) (UniProt P19793). The test can be described thus: qHTS assay for small molecule antagonists of retinoid X receptor alpha signaling (AID 588546).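 Also: cells stimulated with 9-cis-retinoic acid as agonist; % is scaled to controls: 0 for no effect and ±100 for the full control effect.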 As to conditions: HEK293T RXRa-UAS-bla, beta-lactamase ratio, antagonist mode. Put shortly:
as §1

The target of test [19] is Peroxisome proliferator-activated receptor gamma (Homo sapiens) (UniProt P37231). The test can be described thus: qHTS assay for small molecule antagonists of peroxisome proliferator-activated receptor gamma signaling (AID 588537; active = well fitted inhibition curve with a large enough effect in the signal ratio, with a control signal flat, not every such curve was filed as active; inconclusive = small, poorly fitted or top-dose-only effect, or effect the other way, or a change in a side signal; the % refers to the signal ratio;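 also: reporter cells co-stimulated with 50 nM rosiglitazone agonist during compound treatment; % of control where 0% means no effect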). Put shortly: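 Antagonist mode, beta-lactamase reporter in HEK293; charcoal/dextran FBS 1%; 3000 cells/well, 37 C 6-6.5 h; cpd titration + rosiglitazone 50 nM final, 16 h 37 C; CCF4, 2 h RT; 460/530 nm; Hill fit → IC50, efficacy.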
Chain of Peroxisome proliferator-activated receptor gamma (Homo sapiens) (P37231 whole entry, looked up): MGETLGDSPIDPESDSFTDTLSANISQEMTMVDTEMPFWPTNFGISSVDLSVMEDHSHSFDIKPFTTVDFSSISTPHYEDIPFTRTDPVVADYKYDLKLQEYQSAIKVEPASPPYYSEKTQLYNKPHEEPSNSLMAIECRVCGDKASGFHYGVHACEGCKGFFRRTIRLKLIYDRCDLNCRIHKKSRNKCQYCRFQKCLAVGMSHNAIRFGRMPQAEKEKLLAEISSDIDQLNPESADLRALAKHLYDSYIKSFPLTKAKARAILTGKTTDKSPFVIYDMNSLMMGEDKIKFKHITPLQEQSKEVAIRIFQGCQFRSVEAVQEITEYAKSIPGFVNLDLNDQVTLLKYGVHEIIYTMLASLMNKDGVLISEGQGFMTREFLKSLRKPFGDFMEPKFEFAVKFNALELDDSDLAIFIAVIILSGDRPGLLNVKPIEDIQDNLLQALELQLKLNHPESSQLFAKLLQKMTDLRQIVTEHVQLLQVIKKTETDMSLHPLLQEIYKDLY

For test [20], the target named is Thyroid hormone receptor beta (Homo sapiens) (UniProt P10828). Briefly: qHTS assay for small molecule antagonists of thyroid hormone receptor beta signaling (AID 588547; active = well fitted inhibition curve with a large enough effect in the signal ratio, with a control signal flat, not every such curve was filed as active; inconclusive = small, poorly fitted or top-dose-only effect, or effect the other way, or a change in a side signal; the % refers to the signal ratio). The note with it: TR-UAS-bla HEK293, beta-lactamase ratio, antagonist mode, 18 h. Put shortly: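 Inhibition of T3-driven (0.4nM final) beta-lactamase reporter activity was measured over 0.59 nM to 92 uM compound after 18 h at 37 C. The cells were GripTite HEK293 TR-UAS-bla in charcoal/dextran-stripped serum, with CCF4 ratio read-out and IC50 from Hill fits.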
Chain of Thyroid hormone receptor beta (Homo sapiens) (P10828 whole entry, looked up): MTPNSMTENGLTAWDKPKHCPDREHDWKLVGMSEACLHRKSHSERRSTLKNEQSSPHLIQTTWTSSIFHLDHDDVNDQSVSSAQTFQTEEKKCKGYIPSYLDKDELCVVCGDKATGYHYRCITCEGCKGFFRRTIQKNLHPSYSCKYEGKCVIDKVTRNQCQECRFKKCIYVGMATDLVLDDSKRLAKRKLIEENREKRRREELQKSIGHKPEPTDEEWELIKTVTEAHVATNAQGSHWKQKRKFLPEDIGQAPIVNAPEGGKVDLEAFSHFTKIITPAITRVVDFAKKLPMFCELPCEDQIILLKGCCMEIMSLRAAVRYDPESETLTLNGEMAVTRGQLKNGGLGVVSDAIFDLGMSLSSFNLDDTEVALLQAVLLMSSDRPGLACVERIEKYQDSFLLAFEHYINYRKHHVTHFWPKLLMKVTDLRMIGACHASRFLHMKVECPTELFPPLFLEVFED

The structures appear in SMILES notation. Values joined by “and” are separate entries in the source; they are usually repeats but may differ in a detail not shown here. Equal entries are not always repeated. A structure can be active in one record and inactive in another. Active and inactive are the calls of the source. Unless noted, calls follow the shape of the full dose curve.

Chain of Retinoic acid receptor RXR-alpha (Homo sapiens) (P19793 whole entry, looked up): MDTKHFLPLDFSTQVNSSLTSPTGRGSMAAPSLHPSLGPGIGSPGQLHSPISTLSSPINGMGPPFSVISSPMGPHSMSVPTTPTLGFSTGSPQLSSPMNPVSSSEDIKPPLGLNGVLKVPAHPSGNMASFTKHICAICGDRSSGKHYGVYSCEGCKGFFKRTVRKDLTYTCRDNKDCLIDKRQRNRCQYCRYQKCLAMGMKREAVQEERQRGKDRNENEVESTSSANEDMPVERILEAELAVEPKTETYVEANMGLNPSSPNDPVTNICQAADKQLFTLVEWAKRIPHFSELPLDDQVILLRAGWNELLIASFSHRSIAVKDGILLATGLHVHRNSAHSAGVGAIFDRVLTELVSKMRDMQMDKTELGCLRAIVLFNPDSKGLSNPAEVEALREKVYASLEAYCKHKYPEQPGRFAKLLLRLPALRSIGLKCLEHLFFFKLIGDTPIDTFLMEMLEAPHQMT

As for `CC(C)(C#N)N=NC(C)(C)C#N`, the Potency entry in test [1], in test [2], in test [4], in test [5], in [7] and in test [12] was “inactive” in each case. For the same molecule, the Potency entry in [15] was “inactive”. Besides, the result in [3] was inactive. Moreover, the max response in test [6] is -3.46%; in test [8], -2.24%; in test [11] it was -0.208% (inactive); in [13], -0.383% (inactive); in test [14], -5.77% (inactive); in test [16] it was 0.774% (inactive). Moreover, the activation was -7.6% (inactive) in test [9] and 3.1% (inactive) in test [10].

Regarding `C=CCC1=C(C)[C@@H](OC(=O)[C@@H]2[C@@H](C=C(C)C)C2(C)C)CC1=O`, the Potency entry in test [1], in test [2], in [5], in test [7], in test [17] and in [12] was “inactive” each time. Also, in test [15], the Potency result is “inactive”. In addition, the max response was 6.67% in test [6]; -5.3% in test [8]; -11.9% (inactive) in test [18]; 2.33% (inactive) in test [11]; -11.6% (inactive) in test [13]; -2.02% (inactive) in test [14]. For the same molecule, the values for the activation in test [9] and in test [10] were 0.97% (inactive) and 1.77% (inactive), respectively.

Turning to `CCCCC(CC)COC(=O)Cl` (stereo not given), the Potency entry in test [1], in test [2], in test [19], in test [5], in test [7] and in [17] was “inactive” throughout. Further, the Potency result in test [12] and in test [15] was “inactive” each time. Besides, the max response in test [8] is -5.58%; in [11], -1.56% (inactive); in test [13], -0.503% (inactive); in test [16] it was 4.58% (inactive). For the same molecule, the activity change % (negative = inhibition) in test [20] is -1.19% (inactive). Moreover, the activation in test [10] was 2.75% (inactive).

Turning to `C/C(=N\NC(=O)Nc1cc(F)cc(F)c1)c1ncccc1C(=O)O`, the Potency entry in [1], in test [2], in test [4], in [19], in test [5] and in [7] was “inactive” throughout. Besides, the Potency result in test [17], in test [12] and in test [15] was “inactive” each time. The max response in [6] was 4% and -10.7%; in test [8] it was -5.57% and -1.16%; in test [18], -18.2% (inactive) and 0.0153% (inactive); in test [11], 0.136% (inactive) and -0.453% (inactive); in test [13], -4.25% (inactive) and -0.19% (inactive); in test [14], -5.69% (inactive) and -3.6% (inactive). Besides, in [16], the max response was -0.995% (inactive) and 1.1% (inactive). The activity change % (negative = inhibition) in test [20] was -6.39% (inactive). Further, the activation is -1.04% (inactive) and 1.35% (inactive) in test [9]; 0.312% (inactive) and 2.08% (inactive) in test [10].

With `CCN(CC)C(=O)C(C)Oc1cccc2ccccc12` (stereo not given), the Potency entry in [1], in test [2], in test [4], in test [19], in test [7] and in test [17] was “inactive” in each case. The Potency entry in [12] and in test [15] was “inactive” in each case. Further, the result in [3] was inactive. Moreover, the max response was 5.95% in [6]; -20.3% in test [8]; -6.13% (inactive) in test [18]; 0.442% (inactive) in test [11]; -4.78% (inactive) in [13]; -1.61% (inactive) in test [14]. In addition, in test [20], the activity change % (negative = inhibition) is -8.01% (inactive). The activation was -0.234% (inactive) in [9] and 1.45% (inactive) in test [10].

In the case of `O=Nc1ccc(Nc2ccccc2)cc1`, the Potency in [1] was 12.6 µM [inconclusive] (active); in test [2], 5.01 µM (active); in test [9], 50.1 µM (active); in test [12], 21.7 µM (active). Further, in [3], the call was inactive. Moreover, the Potency entry in test [19] is “inactive”. For the same molecule, the activation is 19.9% (inactive) in test [9] and 6.01% (inactive) in test [10].

The values above are taken from PubChem BioAssay (NCATS).
